Results from PubChem BioAssay.
Calls of active or inactive are those of the source.

How the values were obtained:
[1] = tested on: PRMT1 (protein arginine N-methyltransferase 1); assay: PRMT1 binders on small-molecule microarrays, primary screen, biochemical, small-molecule microarray, 635 nm fluorescence (AID 1088); conditions: small-molecule microarray binding, higher = more signal;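 also: binding of Prmt1 protein to compounds spotted on small-molecule microarray slides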
[2] = yeast growth modulation, basal conditions, primary screen, YJM789 clinical isolate, OD600, 24 h (AID 1089);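 also: growth of clinical yeast isolate S. cerevisiae YJM 789 seeded 1000 cells per well; test concentration not given here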; conditions: S. cerevisiae YJM789 growth, higher = more signal, called active from +8 up or from −8 down
[3] = fission yeast growth modulation, primary screen, strain 972, OD600, 24 h, no modulator (AID 1090);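 also: basal condition with compound alone and no growth modifier present; test concentration not given here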; conditions: S. pombe 972 growth, higher = more signal, called active from +8 up or from −8 down
[4] = S. cerevisiae growth modulation with rapamycin, primary screen, strain BY4716, OD600, 96 h (AID 1091); conditions: higher = more signal, called active from +8 up or from −8 down; also: test concentration not given here
[5] = molecular target: Torsin-1A-interacting protein 2 (Homo sapiens) (UniProt Q8NFQ8); assay: LULL1 binders on small-molecule microarray, primary screen, cell lysate, human LULL1 lysate, 635/667 nm fluorescence (AID 1092); conditions: hLULL1 lysate binding, 635 nm fluorescence, higher = more signal;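 also: probe is lysate of COS7 cells overexpressing human LULL1; score merges per-feature 667 nm fluorescence with signal-to-noise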
Sequence of Torsin-1A-interacting protein 2 (Homo sapiens) (Q8NFQ8 whole entry, looked up): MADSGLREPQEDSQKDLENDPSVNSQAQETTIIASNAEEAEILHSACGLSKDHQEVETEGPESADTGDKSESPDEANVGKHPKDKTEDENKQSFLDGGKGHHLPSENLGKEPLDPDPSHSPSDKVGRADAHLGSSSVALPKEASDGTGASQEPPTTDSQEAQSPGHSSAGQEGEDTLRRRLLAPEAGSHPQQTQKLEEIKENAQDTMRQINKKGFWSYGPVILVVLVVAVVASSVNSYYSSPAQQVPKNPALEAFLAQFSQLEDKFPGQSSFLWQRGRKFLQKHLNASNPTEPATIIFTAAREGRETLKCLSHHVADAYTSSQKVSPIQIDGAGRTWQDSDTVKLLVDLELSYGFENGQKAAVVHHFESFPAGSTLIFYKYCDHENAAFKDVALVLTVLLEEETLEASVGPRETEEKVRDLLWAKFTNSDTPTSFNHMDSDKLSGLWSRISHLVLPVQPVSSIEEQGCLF

[6] = E. coli growth modulation, two-sided OD650, primary screen, E. coli filamentation project, strain DRC41, 24 h (AID 1093); conditions: OD650, 24 h, higher = more signal, called active from +8 up or from −8 down;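 also: MC1000 strain lacking acrAB efflux and sulA so SOS filamentation is blocked; test concentration not given here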
[7] = small-molecule microarray binders of probe aLefty2, primary screen, biochemical, biotinylated probe, 635/667 nm fluorescence (AID 1094); conditions: higher = more signal;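 also: score merges spot fluorescence near 667 nm with spot signal-to-noise ratio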
[8] = tested on: Noggin (protein binding on small-molecule microarray); assay: Noggin binders on small-molecule microarray, primary screen, biochemical, 635/667 nm fluorescence (AID 1095); conditions: 635 nm fluorescence, higher = more signal;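 also: score merges 667 nm feature fluorescence with signal to noise over triplicate slides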
[9] = molecular target: Neurogenic locus notch homolog protein 3 (Homo sapiens) (UniProt Q9UM47); assay: NOTCH3 binders on small-molecule microarray, primary screen, biochemical, 635/667 nm fluorescence (AID 1096); conditions: NOTCH3 binding, 635 nm fluorescence, higher = more signal
Sequence of Neurogenic locus notch homolog protein 3 (Homo sapiens) (Q9UM47 whole entry, looked up): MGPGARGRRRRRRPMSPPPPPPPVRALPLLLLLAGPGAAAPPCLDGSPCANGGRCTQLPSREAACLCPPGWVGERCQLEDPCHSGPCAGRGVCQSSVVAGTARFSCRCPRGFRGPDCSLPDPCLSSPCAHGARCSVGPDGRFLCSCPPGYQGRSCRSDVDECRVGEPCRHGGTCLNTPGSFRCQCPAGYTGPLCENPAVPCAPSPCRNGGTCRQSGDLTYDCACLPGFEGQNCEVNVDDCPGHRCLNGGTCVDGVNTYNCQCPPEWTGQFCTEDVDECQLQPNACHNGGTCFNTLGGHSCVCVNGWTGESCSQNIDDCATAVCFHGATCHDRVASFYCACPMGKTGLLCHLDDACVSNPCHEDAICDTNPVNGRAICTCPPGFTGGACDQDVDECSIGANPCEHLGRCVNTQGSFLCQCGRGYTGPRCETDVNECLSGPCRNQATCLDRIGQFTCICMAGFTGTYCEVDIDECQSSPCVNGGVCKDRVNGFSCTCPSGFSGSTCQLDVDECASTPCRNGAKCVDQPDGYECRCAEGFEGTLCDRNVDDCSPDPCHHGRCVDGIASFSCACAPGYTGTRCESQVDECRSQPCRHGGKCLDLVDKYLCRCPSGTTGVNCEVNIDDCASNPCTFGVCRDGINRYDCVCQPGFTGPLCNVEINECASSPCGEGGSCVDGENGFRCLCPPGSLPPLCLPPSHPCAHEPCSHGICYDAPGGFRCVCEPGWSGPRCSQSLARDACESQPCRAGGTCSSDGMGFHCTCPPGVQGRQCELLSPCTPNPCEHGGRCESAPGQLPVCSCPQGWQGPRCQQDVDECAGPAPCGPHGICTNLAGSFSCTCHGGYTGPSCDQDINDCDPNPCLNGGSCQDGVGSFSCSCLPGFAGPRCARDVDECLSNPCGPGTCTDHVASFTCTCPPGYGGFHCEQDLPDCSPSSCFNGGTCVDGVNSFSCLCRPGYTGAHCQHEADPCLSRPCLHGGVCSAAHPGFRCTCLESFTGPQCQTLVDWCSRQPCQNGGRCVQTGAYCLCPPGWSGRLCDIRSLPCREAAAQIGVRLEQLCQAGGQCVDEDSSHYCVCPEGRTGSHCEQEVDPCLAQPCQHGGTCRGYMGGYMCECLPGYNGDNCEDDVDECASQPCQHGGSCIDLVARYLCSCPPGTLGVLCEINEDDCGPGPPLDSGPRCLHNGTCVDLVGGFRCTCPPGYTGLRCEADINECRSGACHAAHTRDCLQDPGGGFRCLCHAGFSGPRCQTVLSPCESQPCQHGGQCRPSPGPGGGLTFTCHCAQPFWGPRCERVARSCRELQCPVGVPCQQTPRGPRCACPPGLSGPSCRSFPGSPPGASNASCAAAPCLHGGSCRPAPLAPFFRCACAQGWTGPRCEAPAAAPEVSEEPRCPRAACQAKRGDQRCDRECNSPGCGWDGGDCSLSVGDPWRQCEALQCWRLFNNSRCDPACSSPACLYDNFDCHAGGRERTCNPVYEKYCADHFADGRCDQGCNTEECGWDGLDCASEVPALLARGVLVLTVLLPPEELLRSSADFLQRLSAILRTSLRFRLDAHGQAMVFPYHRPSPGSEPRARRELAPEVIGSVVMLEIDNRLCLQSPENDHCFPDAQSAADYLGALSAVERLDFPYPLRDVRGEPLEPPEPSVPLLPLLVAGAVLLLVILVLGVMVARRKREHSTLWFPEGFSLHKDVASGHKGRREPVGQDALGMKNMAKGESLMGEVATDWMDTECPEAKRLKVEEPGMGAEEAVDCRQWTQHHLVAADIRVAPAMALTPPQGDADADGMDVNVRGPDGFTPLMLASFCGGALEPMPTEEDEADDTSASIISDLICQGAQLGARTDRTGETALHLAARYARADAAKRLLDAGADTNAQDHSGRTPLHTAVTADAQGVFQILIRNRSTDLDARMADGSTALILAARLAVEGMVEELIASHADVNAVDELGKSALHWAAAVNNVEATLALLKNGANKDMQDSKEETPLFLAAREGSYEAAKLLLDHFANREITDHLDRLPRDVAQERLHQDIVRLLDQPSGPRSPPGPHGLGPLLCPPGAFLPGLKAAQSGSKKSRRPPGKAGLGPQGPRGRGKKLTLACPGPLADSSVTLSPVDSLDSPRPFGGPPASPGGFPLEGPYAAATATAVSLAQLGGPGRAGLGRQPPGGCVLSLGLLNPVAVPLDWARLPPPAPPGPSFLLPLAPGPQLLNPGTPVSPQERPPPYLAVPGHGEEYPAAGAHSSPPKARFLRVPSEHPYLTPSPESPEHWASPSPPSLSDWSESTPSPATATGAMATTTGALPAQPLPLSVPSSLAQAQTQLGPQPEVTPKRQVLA

[10] = small-molecule microarray binders of probe aEGFR, primary screen, biochemical, biotinylated probe, 635/667 nm fluorescence (AID 1097); conditions: higher = more signal;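 also: probe is a biotinylated anti-EGFR antibody binding compounds printed on slides; score combines fluorescence near 667 nm and signal to noise of each spot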

In the case of `CC(=O)n1cc(C(O)C2C=CC3C(=O)N(C)C(=O)C3N2Nc2ccccc2)c2ccccc21` (stereo not given), the composite z-score [1] is reported as 1.05, the z-score [2] is reported as -0.0186 (inactive) and the z-score [3] is reported as 1.4 (inactive). For the same molecule, the z-score [4] was 1.05 (inactive), the composite z-score [5] was 3.18 and the z-score [6] was -0.77 (inactive). The composite z-score [7] was 0.347, the composite z-score [8] was 0.606 and the composite z-score [9] was 1.12. The composite z-score [10] was -0.0644.

With `C=CCNC(=O)[C@H]1[C@@H]2C(=O)O[C@@H](c3ccccc3)[C@@H](c3ccccc3)N2[C@@H](c2ccc(O)cc2)[C@]12C(=O)N(C(=O)OCCOC)c1ccc(C#CCNC(N)=O)cc12` the composite z-score [1] was 1.42, the z-score [2] was 0.905 (inactive) and the z-score [3] was 0.311 (inactive). For the same molecule, the z-score [4] was 1.63 (inactive), the composite z-score [5] was 0.922 and the z-score [6] was -0.781 (inactive). It also gave a composite z-score [7] of 0.136, a composite z-score [8] of 0.79 and a composite z-score [9] of 0.924. The composite z-score [10] was 0.0821.

For `O=C1c2ccccc2[C@](Cc2ccccc2I)(C(=O)NC2CC2)[C@H](c2ccc(CO)cc2)N1Cc1ccccc1`, the composite z-score [1] was 0.735, the z-score [2] was -0.835 (inactive) and the z-score [3] was -0.388 (inactive). For the same molecule, the z-score [4] was -1.15 (inactive), the composite z-score [5] was 2.86 and the z-score [6] was 0.192 (inactive). For the same molecule, the composite z-score [7] was -0.0741, the composite z-score [8] was 0.133 and the composite z-score [9] was 0.566. The composite z-score [10] was -0.0681.

For `CC(C)N1C(=O)c2ccccc2[C@](C)(C(=O)NCc2ccccc2)[C@@H]1c1ccc(CO)cc1`, the composite z-score [1] was 0.0055, the z-score [2] was -0.261 (inactive) and the z-score [3] was -1.16 (inactive). For the same molecule, the z-score [4] was -0.625 (inactive), the composite z-score [5] was 1.91 and the z-score [6] was -0.587 (inactive). The composite z-score [7] was 0.0322, the composite z-score [8] was -0.969 and the composite z-score [9] was -0.394. The composite z-score [10] was -0.244.

For `CN(C)C(=O)[C@@]1(Cc2ccccc2CN=[N+]=[N-])N=C(c2ccc(OCCCO)cc2)O[C@H]1c1ccccc1`, the composite z-score [1] was 1.32, the z-score [2] was 0.365 (inactive) and the z-score [3] was 0.0586 (inactive). The z-score [4] was 34.7 (active), the composite z-score [5] was 3.32 and the z-score [6] was 0.632 (inactive). For the same molecule, the composite z-score [7] was 0.0561, the composite z-score [8] was 0.788 and the composite z-score [9] was 0.301. The composite z-score [10] was -0.0356.

With `CC(C)OC(=O)C=C1C[C@@H](c2ccccc2C(F)(F)F)O[C@@H](c2ccccc2C(F)(F)F)O1` the composite z-score [1] was 0.494, the z-score [2] was -0.317 (inactive) and the z-score [3] was 1.17 (inactive). For the same molecule, the z-score [4] was 1.38 (inactive), the composite z-score [5] was 0.675 and the z-score [6] was -0.952 (inactive). It also gave a composite z-score [7] of -0.145, a composite z-score [8] of 0.134 and a composite z-score [9] of 0.266. It also gave a composite z-score [10] of -0.0776.

In the case of `O=C(NCc1ccc(F)cc1)[C@H]1C[C@H]2C(=O)N[C@@H](Cc3ccccc3)C(=O)N2[C@H]1c1ccc(O)cc1`, the composite z-score [1] is reported as 0.53, the z-score [2] is reported as 0.839 (inactive) and the z-score [3] is reported as 0.247 (inactive). The z-score [4] was 2.14 (inactive), the composite z-score [5] was 2.34 and the z-score [6] was 0.675 (inactive). The composite z-score [7] was -0.118, the composite z-score [8] was 0.223 and the composite z-score [9] was -0.75. It also gave a composite z-score [10] of -0.268.

For `COc1ccc([C@H]2OC[C@@H]3CC4(CC=CC4)C(=O)N32)cc1`, the composite z-score [1] was 1.08, the z-score [2] was -0.205 (inactive) and the z-score [3] was 0.0197 (inactive). For the same molecule, the z-score [4] was -0.451 (inactive), the composite z-score [5] was 1.24 and the z-score [6] was -0.472 (inactive). It also gave a composite z-score [7] of -0.0171, a composite z-score [8] of 1.08 and a composite z-score [9] of 0.527. It also gave a composite z-score [10] of 0.0376.

In the case of `CCCCCCC#C[Si](O[C@H](c1ccccc1)c1cn([C@H](CO)Cc2ccccc2)nn1)(C(C)C)C(C)C`, the composite z-score [1] is reported as 1.55, the z-score [2] is reported as -2.3 (inactive) and the z-score [3] is reported as -16.2 (active). The z-score [4] was -1.57 (inactive), the composite z-score [5] was 1.7 and the z-score [6] was 1.16 (inactive). The composite z-score [7] was -0.198, the composite z-score [8] was 0.0817 and the composite z-score [9] was -0.0029. It also gave a composite z-score [10] of -0.115.

For `C=C(C)C1C(=C)CN([C@H](CO)c2ccccc2)C1=O` (stereo not given in full), the composite z-score [1] was 0.0584, the z-score [2] was -0.329 (inactive) and the z-score [3] was -0.635 (inactive). For the same molecule, the z-score [4] was -1.97 (inactive), the composite z-score [5] was 1.62 and the z-score [6] was -0.233 (inactive). It also gave a composite z-score [7] of -0.0757, a composite z-score [8] of 0.245 and a composite z-score [9] of 0.0316. For the same molecule, the composite z-score [10] was -0.18.

For `CCOC(=O)C[C@H]1[C@H](OC(=O)c2ccc(C(=O)c3ccccc3)cc2)[C@@H](NC(=O)c2ccc(-c3ccccc3)cc2)c2cc(OCCCO)ccc2N1C(=O)c1ccccc1`, the composite z-score [1] was 1.36, the z-score [2] was -0.575 (inactive) and the z-score [3] was -0.34 (inactive). The z-score [4] was -0.169 (inactive), the composite z-score [5] was 1.45 and the z-score [6] was -0.83 (inactive). For the same molecule, the composite z-score [7] was -0.221, the composite z-score [8] was 0.421 and the composite z-score [9] was 1.03. It also gave a composite z-score [10] of 0.0911.

With `C=CC[C@@]1(C(=O)N(C)C)N=C(c2ccc(OCCCO)cc2)O[C@@H]1c1ccccc1N=[N+]=[N-]` the composite z-score [1] was 1.55, the z-score [2] was -0.431 (inactive) and the z-score [3] was -0.0481 (inactive). For the same molecule, the z-score [4] was -0.0865 (inactive), the composite z-score [5] was 3.57 and the z-score [6] was 0.724 (inactive). For the same molecule, the composite z-score [7] was 0.193, the composite z-score [8] was 1.07 and the composite z-score [9] was 1.06. For the same molecule, the composite z-score [10] was 0.276.

In the case of `[N-]=[N+]=NCc1ccccc1[C@H]1OC(c2ccc(OCCCO)cc2)=N[C@@]1(Cc1ccccc1)C(=O)NCc1ccccc1`, the composite z-score [1] is reported as 1.48, the z-score [2] is reported as -1.9 (inactive) and the z-score [3] is reported as -0.0354 (inactive). For the same molecule, the z-score [4] was 6.58 (inactive), the composite z-score [5] was 2.86 and the z-score [6] was 0.84 (inactive). The composite z-score [7] was 0.151, the composite z-score [8] was 0.177 and the composite z-score [9] was 1.12. It also gave a composite z-score [10] of 0.411.

With `O=C1c2ccccc2[C@](Cc2ccccc2I)(C(=O)NC2CC2)[C@H](c2ccc(CO)cc2)N1C1CCCCC1` the composite z-score [1] was 1.56, the z-score [2] was 1.13 (inactive) and the z-score [3] was 0.525 (inactive). For the same molecule, the z-score [4] was 2.36 (inactive), the composite z-score [5] was 2.38 and the z-score [6] was 0.257 (inactive). It also gave a composite z-score [7] of -0.224, a composite z-score [8] of 0.62 and a composite z-score [9] of 1.05. It also gave a composite z-score [10] of -0.36.

For `C=CCC(OC(C)=O)[C@@H]1[C@@H](N(Cc2ccc(-c3cccc(C(F)(F)F)c3)o2)C(=O)Cc2ccc(F)cc2)c2cc(OCCCO)ccc2N1C(=O)Cc1ccc(OC)cc1` (stereo not given in full), the composite z-score [1] was -2.39, the z-score [2] was -0.973 (inactive) and the z-score [3] was 0.0138 (inactive). For the same molecule, the z-score [4] was -0.982 (inactive), the composite z-score [5] was -2.02 and the z-score [6] was -0.0261 (inactive). For the same molecule, the composite z-score [7] was 0.454, the composite z-score [8] was -0.137 and the composite z-score [9] was -1.08. It also gave a composite z-score [10] of -0.195.

With `COc1ccc([Si](C)(C)[C@@H]2[C@@H](CCO)O[C@]3(C(=O)N(Cc4ccc(N5C(=O)COc6ccccc65)cc4)c4ccccc43)[C@H]2C)cc1` the composite z-score [1] was 1.5, the z-score [2] was 3.6 (inactive) and the z-score [3] was -0.0953 (inactive). The z-score [4] was 35.7 (active), the composite z-score [5] was 2.44 and the z-score [6] was 0.49 (inactive). It also gave a composite z-score [7] of -0.0375, a composite z-score [8] of 1.17 and a composite z-score [9] of 0.767. It also gave a composite z-score [10] of 0.0192.

In the case of `C=CCC(OC(C)=O)[C@@H]1[C@@H](N(Cc2cccc3ccccc23)C(=O)c2ccc(-c3ccccc3)cc2)c2cc(OCCCO)ccc2N1C(=O)Cc1ccc(OC)cc1` (stereo not given in full), the composite z-score [1] is reported as 0.341, the z-score [2] is reported as -0.715 (inactive) and the z-score [3] is reported as -0.445 (inactive). For the same molecule, the z-score [4] was -1.03 (inactive), the composite z-score [5] was 0.792 and the z-score [6] was 0.457 (inactive). It also gave a composite z-score [7] of -0.0491, a composite z-score [8] of 0.0231 and a composite z-score [9] of 0.0343. The composite z-score [10] was -0.0415.

For `CCOC(=O)C[C@H]1[C@H](OC(=O)Cc2ccc3c(c2)OCO3)[C@@H](NC(=O)c2ccc3ccccc3c2)c2cc(OCCCO)ccc2N1C(=O)c1ccccc1`, the composite z-score [1] was 0.745, the z-score [2] was -0.0607 (inactive) and the z-score [3] was 0.175 (inactive). For the same molecule, the z-score [4] was 0.954 (inactive), the composite z-score [5] was 1.69 and the z-score [6] was 1.35 (inactive). The composite z-score [7] was -0.0961, the composite z-score [8] was 0.329 and the composite z-score [9] was 0.742. For the same molecule, the composite z-score [10] was -0.0225.

With `C=CCOC(=O)[C@H]1[C@@H]2C(=O)O[C@@H](c3ccccc3)[C@@H](c3ccccc3)N2[C@@H](c2ccc(OCCOC(=O)[C@@H]3C[C@@H]4C(=O)N[C@@H](CCCCN(C)C)C(=O)N4[C@@H]3c3ccc(O)cc3)cc2)[C@]12C(=O)Nc1ccc(I)cc12` the composite z-score [1] was 1.46, the z-score [2] was 1.36 (inactive) and the z-score [3] was -1.09 (inactive). The z-score [4] was 1.52 (inactive), the composite z-score [5] was 2.77 and the z-score [6] was -1.34 (inactive). The composite z-score [7] was -0.0823, the composite z-score [8] was 1.51 and the composite z-score [9] was 1.05. It also gave a composite z-score [10] of 0.0752.
